# Measurements: PubChem BioAssay (NCATS)
# Unmarked numbers belong to inactive results. Results filed as inconclusive are left out. A call without a number means that no potency is given here. Active and inactive are the calls of the source. Calls follow the shape of the dose curve; as a rule, active = well fitted curve in the direction sought with a large enough effect; inconclusive = small, poorly fitted or top-dose-only effect, or another doubt; inactive = no such curve, though single readings can be large; an effect the other way counts as inactive or inconclusive.
# How the values were obtained:
# [1] = molecular target: Glutathione peroxidase 1 (Homo sapiens) (UniProt P07203); assay: Primary qHTS Assay for Inhibitors of Recombinant Selenoprotein Glutathione Peroxidase 1 (GPX1) (AID 1845191); also: nearly all actives have a fitted effect of over 65% in size
# Chain of Glutathione peroxidase 1 (Homo sapiens) (P07203 whole entry, looked up): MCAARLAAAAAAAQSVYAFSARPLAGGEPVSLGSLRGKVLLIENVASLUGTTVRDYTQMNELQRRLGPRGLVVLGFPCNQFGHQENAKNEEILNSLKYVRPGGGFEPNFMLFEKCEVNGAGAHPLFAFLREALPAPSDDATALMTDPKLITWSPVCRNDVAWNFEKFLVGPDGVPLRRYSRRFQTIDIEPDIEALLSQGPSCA
# How it was run: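 GR-coupled assay: compounds preincubated 30 min at room temperature with GPX1, then reaction started with CHP; final 10 nM GPX1, 1 mM GSH, 0.5 mM CHP, 0.5 mM NADPH, 100 nM GR, 0.01% BSA, pH 7.5 Tris buffer. NADPH fluorescence (340/450 nm) read at 0 and 15 min.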
# [2] = molecular target: Phospholipid hydroperoxide glutathione peroxidase GPX4 (Homo sapiens) (UniProt P36969); assay: Primary qHTS Assay for Inhibitors of Recombinant Selenoprotein Glutathione Peroxidase 4 (GPX4) (AID 1845192); also: nearly all actives have a fitted effect of over 65% in size; as to activity change, negative = inhibition: series mostly up to about 50 µM
# Chain of Phospholipid hydroperoxide glutathione peroxidase GPX4 (Homo sapiens) (P36969 whole entry, looked up): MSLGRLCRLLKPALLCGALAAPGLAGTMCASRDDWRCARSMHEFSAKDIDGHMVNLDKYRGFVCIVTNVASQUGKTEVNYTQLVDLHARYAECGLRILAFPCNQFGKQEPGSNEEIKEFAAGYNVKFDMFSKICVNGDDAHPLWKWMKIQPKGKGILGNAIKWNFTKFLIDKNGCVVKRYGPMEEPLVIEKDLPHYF
# How it was run: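 GR-coupled assay: recombinant GPX4 preincubated 30 min with compound at room temperature; final 200 nM GPX4, 1 mM GSH, 0.5 mM cumene hydroperoxide, 0.5 mM NADPH, 100 nM GR, 0.01% BSA, pH 7.5 Tris. NADPH fluorescence (340/450 nm) read at 0 and 15 min.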
# [3] = molecular target: Luciferin 4-monooxygenase (Photinus pyralis) (UniProt P08659); assay: Primary firefly luciferase (FLuc) qHTS assay for identification of artifact compounds. (AID 1845220); also: nearly all actives have a fitted effect of over 60% in size; as to activity change, negative = inhibition: series mostly up to about 54 µM
# How it was run: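 D-luciferin and ATP (10 uM each, final) in Tris acetate buffer pH 7.6 were incubated with compounds for 15 min at room temperature. The reaction was started with 10 nM Photinus pyralis luciferase and luminescence read after 5 min. Percent inhibition was fitted to a 4-parameter Hill equation.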
# [4] = Primary fluorescence-based thiol-reactive (MSTI) qHTS assay for identification of artifact compounds. (AID 1845221); also: nearly all actives have a fitted effect of over 65% in size; also: potency is read from the fitted curve at half-maximal effect;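 as to activity change, negative = thiol reactive: series mostly up to about 54 µM; thiol-reactive compounds lower the probe fluorescence signal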
# How it was run: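 A multi-concentration qHTS design tested compounds against 4 uM MSTI, pH 7.4 phosphate-buffered saline. Plates were protected from light for 1 h at room temperature before imaging fluorescence.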
# [5] = test system: Nanoluciferase (engineered Oplophorus gracilirostris luciferase); assay: Primary Nanoluciferase (NLuc) qHTS assay for identification of artifact compounds. (AID 1845222); also: series mostly up to about 54 µM
# How it was run: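 Diluted conditioned medium from NLuc-expressing S16 cells treated with compounds for 15 min at room temperature, then Nano-Glo substrate added; luminescence read after 5 min. Percent inhibition versus no-enzyme and DMSO controls fitted to 4-parameter Hill equation.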
# [6] = Primary redox qHTS assay for identification of artifact compounds. (AID 1845223)
# How it was run: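 Amplex Red (25 uM) and HRP (250 mU/mL) in HBSS, with compounds for 15 min, then 250 uM DTT for 30 min, room temperature, dark. Fluorescence 525/598 nm read; normalized to DMSO and 10 uM DA3003; Hill fit.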
SMILES,Potency [1],Potency [2],Potency [3],Potency [4],Potency [5],Potency [6],outcome [3],"activity change, negative = thiol reactive [4]","activity, negative = inhibition [5]",redox activity (% of DA3003) [6],outcome [1],"activity change, negative = inhibition [2]"
CC(C)c1ccc(CC(=O)N2CCC[C@@H](c3cccc(OC(C)(C)C(=O)O)c3)C2)cc1,inactive,inactive,inactive,inactive,inactive,inactive,,,,,,
CC(C)C1=CC2=CCC3[C@](C)(CCC[C@@]3(C)C(=O)O)C2CC1=O (stereo not given in full),inactive,inactive,inactive,inactive,inactive,inactive,,,,,,
C/C=C(\C)C(=O)O[C@H]1[C@H](O)[C@]2(COC(C)=O)[C@H](O)C[C@]3(C)C(=CCC4[C@@]5(C)CC[C@H](O[C@@H]6O[C@H](C(=O)O)[C@@H](O[C@@H]7O[C@H](CO)[C@@H](O)[C@H](O)[C@H]7O)[C@H](O)[C@H]6O[C@@H]6O[C@H](CO)[C@@H](O)[C@H](O)[C@H]6O)[C@](C)(CO)C5CC[C@]43C)[C@@H]2CC1(C)C (stereo not given in full),inactive,inactive,,,,,inactive [at 11.6 µM],113% [at 11.5 µM],4.32% [at 11.6 µM],2.47% [at 11.5 µM],,
CC(=O)N1c2ccccc2C2(O)CC3C(=O)NC(CC(C)C)C(=O)N3C12 (stereo not given),inactive,inactive,inactive,inactive,inactive,inactive,,,,,,
O=C(/C=C/c1ccc(O)cc1)OCC1=CC2OC(=O)C3=CO[C@@H](O[C@@H]4O[C@H](CO)[C@@H](O)[C@H](O)[C@H]4O)[C@H]1[C@@H]32 (stereo not given in full),inactive,inactive,inactive,inactive,inactive,inactive,,,,,,
OC[C@H]1O[C@@H](OCCc2ccc(O)cc2)[C@H](O)[C@@H](O)[C@@H]1O,inactive,inactive,inactive,11.9 µM (active),inactive,inactive,,,,,,
COC(=O)c1ccc(O[C@@H]2O[C@H](CO)[C@@H](O)[C@H](O)[C@H]2O)c(OC)c1,inactive,inactive,inactive,16.5 µM (active),inactive,inactive,,,,,,
COc1cc(/C=C/C(=O)OC(C)(C)C(OC2OC(CO)C(O)C(O)C2O)C(=O)OCc2ccc(OC3OC(CO)C(O)C(O)C3O)cc2)ccc1O (stereo not given),inactive,inactive,inactive,inactive,inactive,inactive,,,,,,
O=C(OCC12OC1C=CC(OC(=O)c1ccccc1)C2O)c1ccccc1 (stereo not given),inactive,inactive,inactive,inactive,inactive,inactive,,,,,,
Cc1c(N2C(=O)c3ccc(C(=O)O)cc3C2=O)c(=O)n(-c2ccccc2)n1C,inactive,inactive,inactive,inactive,inactive,inactive,,,,,,
CC(C)(O)/C=C1/C(=O)C(C)(C)C(=O)C(C)(C)C1(O)O[C@@H]1O[C@H](COC(=O)c2cc(O)c(O)c(O)c2)[C@@H](O)[C@H](O)[C@H]1O (stereo not given in full),inactive,inactive,inactive,0.707 µM (active),inactive,inactive,,,,,,
CC(C)[C@@H](C)/C=C/[C@@H](C)[C@H]1CC[C@H]2C3=CC=C4C[C@@H](O)CC[C@]4(C)[C@H]3CC[C@]12C,inactive,inactive,inactive,inactive,inactive,inactive,,,,,,
C[C@@H]1O[C@@H](O[C@H]2[C@H](O[C@H]3[C@H](O[C@H]4CC[C@@]5(CO)C(CC[C@]6(C)C5CC=C5C7CC(C)(C)C[C@@H](O)[C@]7(C)CC[C@]56C)C4(C)C)O[C@H](C(=O)O)[C@@H](O)[C@@H]3O)OC[C@@H](O)[C@@H]2O)[C@H](O)[C@H](O)[C@H]1O (stereo not given in full),inactive,inactive,,,,,inactive [at 11.6 µM],150% [at 11.5 µM],-0.0839% [at 11.6 µM],0.809% [at 11.5 µM],,
C/C1=C\C[C@H](O[C@@H]2O[C@H](CO)[C@@H](O)[C@H](O)[C@H]2O)/C(C)=C/[C@H]2OC(=O)[C@H](C)[C@@H]2CC1,inactive,inactive,inactive,7.33 µM (active),inactive,inactive,,,,,,
C=CC(C)(C)C1(CC2NC(=O)C3CCCN3C2=O)C(=O)Nc2cc3c(cc21)C=CC(C)(C)O3 (stereo not given),inactive,inactive,inactive,inactive,inactive,inactive,,,,,,
Nc1nonc1C(=Nc1ccc(F)c(Cl)c1)NO,inactive,inactive,inactive,inactive,inactive,inactive,,,,,,
C[C@@]12C[C@]3(O)O[C@H](O1)[C@]1(COC(=O)c4ccccc4)[C@H]3C[C@@]12O[C@@H]1O[C@H](COC(=O)c2ccccc2)[C@@H](O)[C@H](O)[C@H]1O,inactive,inactive,inactive,inactive,inactive,inactive,,,,,,
CCOC(=O)Nc1nc2ccccc2[nH]1,inactive,inactive,inactive,inactive,inactive,inactive,,,,,,
CC1CCC2(C(=O)OC3OC(CO)C(O)C(O)C3O)CCC3(C(=O)O)C(=CCC4C5(C)CCC(OC6OC(C)C(O)C(O)C6O)C(C)(C)C5CCC43C)C2C1C (stereo not given),inactive,inactive,inactive,inactive,inactive,inactive,,,,,,
C=CC(C)(O)CC/C=C(\C)C(=O)OC1CC2(C(=O)O)CCC3(C)C(=CCC4C5(C)CCC(OC6OC(COC7OCC(O)C(O)C7O)C(O)C(OC7OCC(O)C(O)C7O)C6OC6OC(CO)C(O)C(O)C6OC6OCC(O)C(O)C6O)C(C)(C)C5CCC43C)C2CC1(C)C (stereo not given),,,,,,,inactive [at 11.6 µM],122% [at 11.5 µM],2.64% [at 11.6 µM],11.8% [at 11.5 µM],inactive [at 9.52 µM],-6.88% [at 9.73 µM]
CC(C)CC(=O)O[C@@H]1OC=C(CO[C@@H]2O[C@H](CO[C@@H]3O[C@H](CO)[C@@H](O)[C@H](O)[C@H]3O)[C@@H](O)[C@H](O)[C@H]2O)[C@H]2C[C@H](O)[C@@H](CO)[C@@H]12,inactive,inactive,inactive,inactive,inactive,inactive,,,,,,
CC1=CCC2C(C)(CO)CCCC2(C)C1CC12OC1C(O)C(CO)=CC2O (stereo not given),inactive,inactive,inactive,inactive,inactive,inactive,,,,,,
CC1CCC2C(C)(C)CC(C)(CO)C2(O)C1C(=O)O (stereo not given),inactive,inactive,inactive,inactive,inactive,inactive,,,,,,

SMILES,Potency [1],Potency [2],Potency [3],Potency [4],Potency [5],Potency [6],outcome [3],"activity change, negative = thiol reactive [4]","activity, negative = inhibition [5]",redox activity (% of DA3003) [6],outcome [1],"activity change, negative = inhibition [2]"
C=CC(C)(C)O[C@@H]1O[C@H](CO[C@@H]2OC[C@](O)(CO)[C@H]2O)[C@@H](O)[C@H](O)[C@H]1O,inactive,inactive,inactive,inactive,inactive,inactive,,,,,,
CCC(C)(O)C(O)C(=O)OCc1ccc(O[C@@H]2O[C@H](CO)[C@@H](O)[C@H](O)[C@H]2O)c(OC)c1 (stereo not given in full),inactive,inactive,inactive,inactive,inactive,inactive,,,,,,
OC[C@H]1O[C@@H](n2cnc3c(NCc4ccc(O)cc4)ncnc32)[C@H](O)[C@@H]1O,inactive,inactive,inactive,inactive,inactive,inactive,,,,,,
COC(=O)[C@@]1(O)C=CC[C@@H]2[C@@]3(C)C[C@@H](c4ccoc4)OC(=O)[C@H]3CC[C@]21C,inactive,inactive,inactive,inactive,inactive,inactive,,,,,,
COC12CC3C(C(C)C1=CC(=O)O2)C(O)C(OC(C)=O)C1C(C)(C)C(OC(C)=O)CCC31C (stereo not given),inactive,inactive,inactive,inactive,inactive,inactive,,,,,,
CN1C(=O)c2ccccc2-n2c(nc3ccccc3c2=O)/C1=C/c1ccccc1,inactive,inactive,inactive,inactive,inactive,inactive,,,,,,
C[C@@H]1C(=O)O[C@H]2[C@H]1CC[C@@]1(C)C(=O)C=C[C@](C)(O)[C@H]21,inactive,inactive,inactive,21.2 µM (active),inactive,inactive,,,,,,
c1nc(NC2CCCCCC2)c2cc(CNC[C@H]3CCCO3)sc2n1,inactive,inactive,inactive,inactive,inactive,inactive,,,,,,
COc1cc(C[C@H]2COC(=O)[C@@H]2Cc2ccc(O)c(OC)c2)ccc1O,inactive,inactive,inactive,14.7 µM (active),inactive,inactive,,,,,,
C=C1[C@@H]2CC[C@@]3(C)[C@H](c4ccoc4)OC(=O)C[C@]13O[C@H]1CC(=O)C(C)(C)[C@H](CC(=O)OC)[C@]12C,inactive,inactive,inactive,inactive,inactive,inactive,,,,,,
CC1(C)CC[C@]2(C(=O)O)CC[C@]3(C)C(=CCC4[C@@]5(C)CCC(O[C@@H]6OC[C@H](O)[C@H](O)[C@H]6O[C@@H]6O[C@H](CO)[C@@H](O)[C@H](O)[C@H]6O)[C@@](C)(CO)C5CC[C@]43C)[C@@H]2C1 (stereo not given in full),inactive,inactive,inactive,inactive,inactive,inactive,,,,,,
CC(C)=CCC[C@](C)(O[C@@H]1O[C@H](CO[C@@H]2OC[C@@H](O)[C@H](O)[C@H]2O)[C@@H](O)[C@H](O)[C@H]1O)[C@H]1CC[C@]2(C)[C@@H]1[C@H](O)C[C@@H]1[C@@]3(C)CC[C@H](O[C@@H]4O[C@H](CO)[C@@H](O)[C@H](O)[C@H]4O[C@@H]4O[C@H](CO)[C@@H](O)[C@H](O)[C@H]4O)C(C)(C)[C@@H]3CC[C@]12C,inactive,inactive,inactive,inactive,inactive,inactive,,,,,,
C=C1CC2C3(C)C(O)CC(=O)C(C)(C)C3C(OC(C)=O)C(OC(C)=O)C2(C)C2C(=O)OC(C)(C(=O)OC)C(=O)C12C (stereo not given),inactive,inactive,inactive,inactive,inactive,inactive,,,,,,
C=C1C[C@]23C[C@H]1CC[C@H]2[C@@]12C=C[C@H](O)[C@@](C)(C(=O)O1)[C@H]2[C@@H]3C(=O)O,inactive,inactive,inactive,inactive,inactive,inactive,,,,,,
CC1=CC(=O)C2C(C)(C)CCCC2(C)C12CCC1(COC(=O)C1)O2 (stereo not given),inactive,inactive,inactive,7.36 µM (active),inactive,inactive,,,,,,
CC12CCC3c4ccc(O)cc4CCC3C1CCC2OC1OC(C(=O)O)C(O)C(O)C1O (stereo not given),inactive,inactive,inactive,inactive,inactive,inactive,,,,,,
CC1=CC(=O)CC(C)(CO[C@@H]2O[C@H](CO)[C@@H](O)[C@H](O)[C@H]2O)C1(O)/C=C/C(C)=C/C(=O)O (stereo not given in full),inactive,inactive,inactive,13 µM (active),inactive,inactive,,,,,,
CC(=O)OCCC(C)CCC1C(C)(O)CCC2C(C)(C)CCCC21C (stereo not given),inactive,inactive,inactive,inactive,inactive,inactive,,,,,,
Cc1[nH]cnc1C1CCN(c2nc3cccc4c3n2CCC4=O)CC1,inactive,inactive,inactive,inactive,inactive,inactive,,,,,,
OC1COC(OCC2OC(OCCc3ccccc3)C(O)C(O)C2O)C(O)C1O (stereo not given),inactive,inactive,inactive,4.12 µM (active),inactive,inactive,,,,,,
CC1=CC(=O)OC(C)(CC(C)(O)C(=O)O)C1 (stereo not given),inactive,inactive,inactive,inactive,inactive,inactive,,,,,,
O=C(CCO[C@@H]1O[C@H](CO)[C@@H](O)[C@H](O)[C@H]1O)c1ccc(O)cc1,inactive,inactive,inactive,inactive,inactive,inactive,,,,,,
